# Source: PubChem BioAssay (National Center for Advancing Translational Sciences (NCATS))
# Sampled rows, rich in hits. Any-hit rate of the full collection: about 1.3%.
# Vaccinia mCherry – qHTS for Stage-Specific Inhibitors of Vaccinia Orthopoxvirus: mCherry Reporter Primary qHTS; hit rate 0.63% among 310,000; Vaccinia virus mCherry reporter infection, fluorescence; Potency, µM (highest dose often 36.5 µM), for the others: at the highest dose activity change, negative = inhibition, actives largely listed as inhibitors; calls by dose curve; tested in A549 cells; note: nearly all actives have a fitted effect of over 35% in size
# AMA1 RON2 block – qHTS for Inhibitors of AMA1-RON; Towards Development of Antimalarial Drug Lead: Primary Screen; hit rate 0.2% among 360,000; Potency, µM (titrated, usually from 58.2 µM), for inactives: top-dose activity change, negative = inhibition, actives largely listed as inhibitors; Plasmodium falciparum AMA1 (3D7) - RON2 peptide interaction; AlphaScreen AMA1-biotinylated RON2 peptide binding; AID 720542, 2013;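 note: 0% = vehicle wells and -100% = peptide control; nearly all actives have a fitted effect of over 45% in size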
#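 AMA1 (3D7) with his tag at 25 nM final met compounds first, then biotinylated RON2 peptide at 25 nM; detection used donor plus acceptor beads, 10 µg/mL apiece, read by AlphaScreen after 30 min at room temperature.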
# TbPYK inhibitor – qHTS of Trypanosoma Brucei Inhibitors. pyruvate kinase (Trypanosoma brucei), Q57TT1. TbPYK enzyme, Kinase-Glo Plus ATP luminescence, 45 min. Potency, µM (top dose mostly 76.8 µM), for the others: at the highest dose activity, negative = inhibition, hits mostly inhibitors. hit rate 0.12% among 410,000; note: nearly all actives have a fitted effect of over 50% in size
#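 Luminescent Kinase-Glo Plus end-point after 45 min room-temperature reaction of T. brucei pyruvate kinase started with 130 uM ADP (final). Buffer TEA 50 mM pH 7.2 with KCl, MgCl2, BSA, Tween-20; titration-based qHTS with fitted concentration-effect curves.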
# VACV Venus inh – qHTS for Stage-Specific Inhibitors of Vaccinia Orthopoxvirus: Venus Reporter Primary qHTS; Vaccinia virus Venus reporter expression, fluorescence; Potency, µM (highest dose often 36.5 µM), without a hit: at the highest dose activity change, negative = inhibition, hits mostly inhibitors; hit rate 0.46% among 330,000; AID 720580, 2013; calls by dose curve; tested in A549 cells; note: nearly all actives have a fitted effect of over 30% in size
# LmPK inh – qHTS Assay for Inhibitors of Leishmania Mexicana Pyruvate Kinase (LmPK); hit rate 0.37% among 290,000; purified LmPK, Kinase-Glo ATP luminescence, 1 h; Q27686; Potency, µM (highest dose often 57.5 µM), for inactives: at the highest dose activity change, negative = inhibition, actives largely listed as inhibitors
# Target sequence (Q27686 whole entry, looked up): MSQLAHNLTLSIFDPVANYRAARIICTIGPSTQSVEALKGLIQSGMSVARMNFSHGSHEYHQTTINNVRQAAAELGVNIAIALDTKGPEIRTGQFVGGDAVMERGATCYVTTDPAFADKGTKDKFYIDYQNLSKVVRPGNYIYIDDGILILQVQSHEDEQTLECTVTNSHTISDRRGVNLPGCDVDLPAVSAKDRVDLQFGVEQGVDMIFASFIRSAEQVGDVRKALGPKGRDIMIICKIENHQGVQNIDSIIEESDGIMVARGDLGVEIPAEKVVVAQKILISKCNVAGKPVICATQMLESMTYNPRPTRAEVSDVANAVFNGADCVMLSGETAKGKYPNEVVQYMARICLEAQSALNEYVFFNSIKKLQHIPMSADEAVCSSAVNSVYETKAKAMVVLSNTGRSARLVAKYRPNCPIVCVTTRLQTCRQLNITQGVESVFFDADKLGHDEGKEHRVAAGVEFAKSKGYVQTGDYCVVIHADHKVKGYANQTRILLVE
#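 Pyruvate kinase activity monitored as ATP production (luciferase luminescence). Conditions: 0.1 nM enzyme, 0.5 mM PEP, 0.1 mM ADP, 1 h, RT; normalized against uninhibited and no-enzyme wells.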
# RE007 growth inh – qHTS Assay for Inhibitors of the HIV-1 protein Vpr; S. pombe RE007 Vpr strain, BacTiter-Glo ATP luminescence, 24 h; Potency, µM (doses to about 92.2 µM), inactives show at the top dose activity change, negative = less growth, most hits filed as inhibitors; hit rate 0.21% among 360,000; active = well fitted falling curve with a large enough effect; inconclusive = small, poorly fitted or top-dose-only effect; inactive = no such curve, though single readings can be large or run the other way; note: nearly all actives have a fitted effect of over 50% in size
#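 Fission yeast strain RE007, carrying one chromosomally integrated HIV-1 vpr copy, was seeded at OD 0.01 in PMG+AL medium with 23 nL pinned compound. After 24 h at 30 °C and 99% humidity, viability was read by BacTiter-Glo luminescence.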
# * hit, by the source's call; i = inactive; ? = inconclusive; . = not tested or not shown; ! = a repeat was not active; [ ] = another dose, or the depositor's remark. Unless noted, calls come from the whole dose curve; as a rule, active = well fitted curve in the direction sought with a large enough effect; inconclusive = small, poorly fitted or top-dose-only effect, or another doubt; inactive = no such curve, though single readings can be large; an effect the other way counts as inactive or inconclusive. Unless noted, % is set by controls: 0 for no effect and ±100 for the full control effect; potency is the fitted concentration of half-maximal effect.
SMILES,Vaccinia mCherry,AMA1 RON2 block,TbPYK inhibitor,VACV Venus inh,LmPK inh,RE007 growth inh
COC(=O)c1cc(CNC(=O)c2ccccc2)cc(NC(=O)c2ccccc2OC)c1,-14%,.,.,-4%,.,.
C[n+]1ccc(/C=C/c2ccccc2O)c2ccccc21,-12%,-5%,-6%,-13%,-4%,-23%
O=C(COc1ccc(F)cc1)Nc1nc(-c2ccccn2)cs1,-29%,26%,-10%,-12%,.,?
COc1ccc(C(=O)C=Cc2ccc(OCc3ccccc3)c(OC)c2)cc1OC,?,-6%,-2%,11µM*,.,3%
COc1cc(OC)cc(C(=O)N2CCCC(n3cc(C(=O)NCC(C)C)nn3)C2)c1 (centres undefined),-10%,.,.,-4%,.,.
O=[N+]([O-])c1ccc(NC(=S)NCCc2ccccc2)cc1,-24%,5%,-11%,?,0%,-3%
O=C(O[C@H]1[C@H](Cc2ccccc2)NS(=O)(=O)[C@H]2C[C@@H]3C=C[C@]12O3)c1ccccc1Br,-13%,.,.,-6%,.,.
Cc1cc(C)n(CCC(=O)N/N=C/c2ccccc2O)n1,?,107%,2%,?,3%,6%
Cc1ccc(NC(=O)c2nc(S(C)(=O)=O)ncc2N(Cc2ccccc2)Cc2ccco2)c(C)c1,-7%,.,-6%,-6%,.,.
Nc1ccc2nc(-c3ccccc3)[nH]c2c1,-14%,-12%,-12%,-13%,14µM*,-6%
Cc1ccc(Nc2cc(C)nn2-c2nc(C)cc(=O)[nH]2)cc1,2.2µM*,52%,-2%,?,3%,?
COC(=O)c1cc(CNC(=O)c2cccc(C)c2)cc(NC(=O)c2ccncc2)c1,-8%,.,.,2%,.,.
CCc1nc2ccc(C(=O)NC3CCN(Cc4ccccc4)CC3)cn2c1N(C)Cc1ccc(N(C)C)cc1,16%,22µM*,3%,-14%,.,?
CCN(C(=O)CSc1nc(-c2ccccc2)no1)c1cccc(C)c1,2.8µM*,.,0%,?,.,.
CCN(CC)c1ccc(/C=N/n2c(-c3ccccc3Br)n[nH]c2=S)cc1,-26%,20%,-13%,-15%,-17%,10%
O=C(CCN1CCCCC1)c1ccc2c(c1)OCO2,-15%[1.46 µM],-3%,-6%,-23%,2%,7.9µM*
O=C(NCCc1nc2ccccc2n1CCCOc1ccc2ccccc2c1)C1CCCCC1,3.2µM*,.,.,?,.,.
NC(N)=NCCCC(N)C(=O)O (centres undefined),.,.,1%,.,.,.
COc1ccc(-c2nc3ccccc3s2)cc1,.,9%,?,.,13µM*,?
Cc1[nH]c2ccccc2c1Cc1n[nH]c(=S)n1C,-18%,-26%,?,-5%,-1%,-8%
CN(C)CCCNc1c2ccccc2nc2ccccc12,7.1µM*,-8%,-15%,8.9µM*,-13%,-13%
COc1cc(N=c2ssnc2Cl)c(OC)cc1Cl,?,-20%,11µM*,?,-4%,?
CN(C)C(=O)CCC(=O)NCC1Cc2cccc(-c3ccccc3C(F)(F)F)c2O1 (centres undefined),-13%,.,.,-6%,.,.
N#Cc1ccc(-c2csc(NNC(=O)c3ccc(Br)cc3)n2)cc1,.,13%,0%,14µM*,9%,106%
CC(C)C(NC(=O)c1ccccn1)c1nnc2n1CCN(Cc1ccc3ccccc3c1)CC2 (centres undefined),i,.,.,-14%,.,.
SMILES,Vaccinia mCherry,AMA1 RON2 block,TbPYK inhibitor,VACV Venus inh,LmPK inh,RE007 growth inh
Cc1nnc(N/N=C/c2ccccc2F)n1N,.,37%,-3%,.,2%,4%
CC1(C)N=C(N)N=C(N)N1c1ccccc1,.,0%,-3%,?,-8%,15%
CN(C)c1ccc(N=Nc2nccs2)cc1,?,11µM*,-8%,-13%,.,?
C=CCOc1ccc2ccccc2c1/C=N/O,.,8%,4%,-10%,2%,32µM*
CCc1ccc(C(=O)C[N+]2(C)CCOCC2)cc1,-14%,.,.,-6%,.,.
CCC(C)Sc1cccc(-c2nc3cc(C)ccn3c2NC2CCCCC2)c1 (centres undefined),7.9µM*!,-1%,-1%,?,.,?
Cc1ccc(S(=O)(=O)c2c(C)nn(C(C)(C)C)c2OC(=O)c2ccc(Br)o2)cc1,?,-5%,-3%,11µM*,0%,5%
O=C1C=CC(=O)N1CCNc1ncc(C(F)(F)F)cc1Cl,?,-4%,?,-28%,2%,2.5µM*
O=C(CSc1ccncc1)NCC1Cc2cccc(-c3cncnc3)c2O1 (centres undefined),i,.,.,-9%,.,.
CCC(=O)C(Cc1ccccc1)(Cc1ccccc1)CC(C)N(C)C (centres undefined),.,.,-5%[157 µM],.,.,.
Cc1nc(Nc2nc(CSc3nc4ccccc4[nH]3)cc(=O)[nH]2)nc2ccccc12,10µM*,-3%,1%,10µM*,2%,14%
COc1cc(OC)c(C(=O)/C=C/c2ccc(OCc3ccccc3)c(OC)c2)c(OC)c1,?,-15%,2%,?,9%,2%
COc1ccc(-c2ccc(OC)cc2)cc1,-18%,10%,-2%,-1%,.,-1%
CCOc1ccc(-n2c(CCc3ccccc3)n[nH]c2=S)cc1,-3%,51%,3.2µM*,-11%,?,13%
Cc1cc(N/N=C/c2ccccc2[N+](=O)[O-])nc(-n2nc(C)cc2C)n1,10µM*,49%,1%,?,-10%,-10%
COc1cccc(N2C(=O)CC(Sc3nc(C)cc(C)n3)C2=O)c1 (centres undefined),-2%,1%,-5%,-16%,-2%,-6%
O=C(OCc1csc(-c2ccccc2)n1)c1cccs1,-15%,23%,-12%,-14%,-19%,-9%
CCS(=O)(=O)Nc1cc(C(=O)N2CCCN(C=O)CC2)c2c(c1)nc(-c1ccccc1)n2C,i,.,.,-15%,.,.
O=C(/C=C1\NC2(CCCC2)Cc2ccccc21)C(=O)N/N=C/c1ccccc1O,13µM*,42%,-6%,?,-5%,7%
Cc1cc(C(=O)NCc2nnc3n2CCN(Cc2ccc(F)cc2F)CC3)c(C)o1,-2%,.,.,1%,.,.
CC(C)C(NC(=O)c1ccoc1)c1nnc2n1CCN(C(=O)/C=C/c1ccc(F)cc1)CC2 (centres undefined),-15%,.,.,-15%,.,.
